Rows were chosen to be rich in hits. Some 2.8% of all compounds tested hit in one or more screens of this group.
KDM5B inh = Primary screen for KDM5B Histone Demethylases FDH-coupled qHTS; Lysine-specific demethylase 5B (Homo sapiens), Q9UGL1; KDM5B demethylase, FDH-coupled NADH fluorescence (FDH is formaldehyde dehydrogenase); Potency, µM (highest dose often 57.7 µM), hits mostly inhibitors; 2.6% of 220,000 active; AID 1347165, 2019; note: nearly all actives have a fitted effect of over 70% in size
Target sequence (Q9UGL1 whole entry, looked up): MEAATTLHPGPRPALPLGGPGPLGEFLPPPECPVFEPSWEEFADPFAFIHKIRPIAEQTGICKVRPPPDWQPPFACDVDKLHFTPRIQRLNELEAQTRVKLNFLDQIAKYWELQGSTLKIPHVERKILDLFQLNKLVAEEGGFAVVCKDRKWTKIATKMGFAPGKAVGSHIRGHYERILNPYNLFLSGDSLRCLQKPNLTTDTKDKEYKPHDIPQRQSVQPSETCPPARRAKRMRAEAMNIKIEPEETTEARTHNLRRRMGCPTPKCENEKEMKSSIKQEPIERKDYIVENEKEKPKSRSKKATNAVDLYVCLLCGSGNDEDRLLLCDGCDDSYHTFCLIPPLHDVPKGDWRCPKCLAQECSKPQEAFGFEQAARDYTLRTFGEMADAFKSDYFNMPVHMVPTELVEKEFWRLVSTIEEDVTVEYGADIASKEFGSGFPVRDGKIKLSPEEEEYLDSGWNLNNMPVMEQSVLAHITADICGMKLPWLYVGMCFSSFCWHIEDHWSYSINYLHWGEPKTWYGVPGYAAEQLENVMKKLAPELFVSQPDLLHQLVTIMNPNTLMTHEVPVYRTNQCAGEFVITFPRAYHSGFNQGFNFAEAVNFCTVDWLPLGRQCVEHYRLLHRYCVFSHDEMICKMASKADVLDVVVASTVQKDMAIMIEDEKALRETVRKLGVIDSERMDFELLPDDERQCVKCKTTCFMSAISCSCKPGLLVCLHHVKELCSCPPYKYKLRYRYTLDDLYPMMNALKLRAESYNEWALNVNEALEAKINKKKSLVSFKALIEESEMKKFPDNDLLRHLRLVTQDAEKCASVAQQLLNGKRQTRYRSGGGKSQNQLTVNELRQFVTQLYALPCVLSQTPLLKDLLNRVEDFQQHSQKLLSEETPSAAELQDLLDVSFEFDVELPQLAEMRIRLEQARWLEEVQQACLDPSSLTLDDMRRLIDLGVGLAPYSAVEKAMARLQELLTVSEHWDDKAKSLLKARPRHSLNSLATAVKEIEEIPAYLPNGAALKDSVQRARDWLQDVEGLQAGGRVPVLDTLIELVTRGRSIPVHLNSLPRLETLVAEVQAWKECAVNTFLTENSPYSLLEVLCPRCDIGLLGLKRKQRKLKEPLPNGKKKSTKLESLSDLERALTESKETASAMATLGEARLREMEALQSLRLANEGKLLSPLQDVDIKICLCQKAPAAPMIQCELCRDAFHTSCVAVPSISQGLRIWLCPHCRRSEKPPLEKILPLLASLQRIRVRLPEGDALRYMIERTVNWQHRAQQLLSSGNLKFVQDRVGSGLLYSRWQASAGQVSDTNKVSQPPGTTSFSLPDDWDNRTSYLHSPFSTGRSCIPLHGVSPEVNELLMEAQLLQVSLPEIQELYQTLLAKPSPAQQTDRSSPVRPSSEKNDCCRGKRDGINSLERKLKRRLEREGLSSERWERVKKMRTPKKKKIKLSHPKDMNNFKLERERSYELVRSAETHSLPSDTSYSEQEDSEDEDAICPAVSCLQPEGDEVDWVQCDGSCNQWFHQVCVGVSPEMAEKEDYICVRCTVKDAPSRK
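Measured: NADH fluorescence change, 30 min, RT. System: KDM5BΔAP 200 nM final, H3K4me3 peptide, α-KG, Fe(II), ascorbate, NAD⁺ plus FDH, pH 7.5 HEPES. Compounds: titrated, 10 min pre-incubation with enzyme.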
IP6K1 inhibitor = Primary qHTS assay for small molecule inhibitors of Inositol hexaphosphate kinase 1 (IP6K1); AID 1645851, 2021; Inositol hexakisphosphate kinase 1 (Homo sapiens), Q92551; 0.81% of 140,000 active; IP6K1 kinase, ADP-Glo luminescence, 2 h; active compounds read low; activity change, % (series mostly up to about 58 µM); in the data active = activity change below about -25%
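ADP-Glo luminescence measures ADP made by human IP6K1 during a 2 h RT reaction with ATP/IP6 (mix at 1.3 mM/130 uM); top library doses 57.5 and 19.1 uM final.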
SNCA expr inh = Primary qHTS assay for inhibitors of alpha-synuclein gene (SNCA) expression; Potency, µM (series often up to 57.2 µM), actives largely listed as inhibitors; 0.17% of 140,000 active; HEK-293 SNCA-luciferase knock-in, luminescence, 24 h; note: nearly all actives have a fitted effect of over 45% in size
HEK293 viab = GF-AFC viability counterscreen for inhibitors of alpha-synuclein gene (SNCA) expression; HEK-293-SNCA-luc viability, GF-AFC fluorescence, 24 h; Potency, µM (top dose mostly 57.1 µM), hits mostly cytotoxic; 0.12% of 150,000 active; AID 1671193, 2021; note: nearly all actives have a fitted effect of over 30% in size
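Cytotoxicity counterscreen: after 24 h compound treatment of genome-edited SNCA-luciferase HEK-293 cells, live-cell protease substrate GF-AFC read by fluorescence after 30 min; activity scaled between DMSO (0%) and medium-only (-100%), curves Hill-fitted.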
Of the large screens only hits and unclear results are named; the others gave an inactive call. Unless noted, calls come from the whole dose curve; as a rule, active = well fitted curve in the direction sought with a large enough effect; inconclusive = small, poorly fitted or top-dose-only effect, or another doubt; inactive = no such curve, though single readings can be large; an effect the other way counts as inactive or inconclusive.

Cc1nc(-c2ccc(N(C)C)cc2)cc([C@H]2CN3CC[C@H]2C[C@@H]3CNC(=O)NC(C)C)n1	KDM5B inh 11µM
Cc1ncc2c(n1)C[C@@H]1CC[C@H]2N1C(=O)NC1CCCC1	none
COc1ccc(-c2cnc3[nH]cc(CC(=O)N4CCN(C)CC4)c3c2)cc1OC	KDM5B inh inconclusive
CSCC(=O)N1C[C@@H]2C[C@H](C1)c1c(-c3ccc(NC(C)=O)cc3)ccc(=O)n1C2	KDM5B inh 28µM
CCOC(=O)[C@H]1CN(C(=O)c2cccc(OC)c2)[C@]2(C)C(=O)N(CC3CC3)c3ccccc3[C@H]12	none (no result: KDM5B inh)
O=C(c1ccccc1)N1CCC(C(=O)O)(c2ccccc2)CC1	none
CCOC(=O)[C@H]1CN([S+](=O)([O-])c2cccs2)[C@]2(C)C(=O)N(CC3CC3)c3ccccc3[C@H]12	SNCA expr inh inconclusive, HEK293 viab inconclusive (no result: KDM5B inh)
C/C=C(\C)C(=O)O[C@H]1[C@H](OC(C)=O)[C@]2(CO)[C@H](O)[C@H](O)[C@]3(C)C(=CCC4[C@@]5(C)CC[C@H](O[C@@H]6O[C@H](C(=O)O)[C@@H](O)[C@H](O[C@@H]7OC[C@H](O)[C@H](O[C@@H]8OC[C@H](O)[C@H](O)[C@H]8O)[C@H]7O)[C@H]6O[C@@H]6O[C@H](CO)[C@@H](O)[C@H](O)[C@H]6O)C(C)(C)C5CC[C@]43C)[C@@H]2CC1(C)C (some centres undefined)	HEK293 viab inconclusive (no result: KDM5B inh, SNCA expr inh)
O=C(O)COCC(=O)N1C[C@@H]2C[C@H](C1)c1ccc(-c3cc4ccccc4s3)c(=O)n1C2	KDM5B inh inconclusive
CC(C)=CCC[C@]1(C)C=Cc2c(O)c3c(c(CC=C(C)C)c2O1)O[C@]12C(=C[C@@H]4CC1C(C)(C)O[C@@]2(C/C=C(/C)C(=O)O)C4=O)C3=O	IP6K1 inhibitor -25, HEK293 viab 1.9µM (no result: KDM5B inh, SNCA expr inh)
COc1ccc2ccccc2c1CNCCc1c[nH]c2ccccc12	none (no result: IP6K1 inhibitor, SNCA expr inh, HEK293 viab)
CC(C)NC(=O)N1C[C@@H]2C[C@H](C1)c1ccc(-c3cccc(C(F)(F)F)c3)c(=O)n1C2	SNCA expr inh inconclusive
C=C(C)C(=O)O[C@H]1[C@@H]2[C@H](C)C(=O)O[C@@H]2C[C@@H](C)[C@@H]2C=CC(=O)[C@]21C	HEK293 viab 4.6µM (no result: KDM5B inh, SNCA expr inh)
CC[C@H]1CN2CC[C@H]1C[C@@H]2COC(=O)Nc1ccc(C(C)(C)C)cc1	KDM5B inh 28µM
COc1cc2c(cc1OC1CCCC1)NC(=O)C21CCN(c2ccc(C#N)cn2)CC1	KDM5B inh 32µM
CSc1ccc(-c2ccc(=O)n3c2[C@@H]2C[C@@H](CN(S(C)(=O)=O)C2)C3)cc1	KDM5B inh 35µM
CC(C)(NC(=O)[C@@H](N)Cc1ccc(O)cc1)C(=O)N[C@@H](Cc1cc2ccccc2[nH]1)C(=O)N[C@@H](Cc1ccccc1)C(=O)O	none (no result: KDM5B inh, SNCA expr inh)
N#Cc1cccc(-c2ccc3n(c2=O)C[C@H]2C[C@@H]3CN(C(=O)Nc3ccccc3)C2)c1	KDM5B inh 35µM
CCOC(=O)[C@H]1CN(C(=O)c2ccc(Cl)cc2)[C@]2(C)C(=O)N(CCOC(C)=O)c3ccccc3[C@H]12	none (no result: KDM5B inh)
C=C[C@H]1CN2CC[C@H]1C[C@@H]2CNC(=O)c1cc(OC)c(OC)c(OC)c1	KDM5B inh inconclusive
COc1cccc(Nc2cc3c(cn2)CN(C)CCN3)c1	KDM5B inh inconclusive
C[C@]12CCC(=O)C=C1CC[C@@H]1[C@@H]2[C@@H](O)C[C@]2(C)C(=O)CC[C@@H]12	none (no result: KDM5B inh, SNCA expr inh)
COc1ccc(-c2cc3c(cn2)CN(C)CCN3)cc1OC	KDM5B inh 35µM
COc1cc2c(cc1OCc1ccccc1)NC(=O)C21CCN(c2ncccn2)CC1	KDM5B inh inconclusive
N#Cc1ccc(C(=O)N2C[C@@H]3C[C@H](C2)c2c(-c4ccccc4F)ccc(=O)n2C3)cc1	KDM5B inh inconclusive
COc1ccc2c(C)c(C(=O)N3CCC(C#N)(c4ccccc4)CC3)oc2c1	KDM5B inh 20µM
CC(C)OC(=O)c1ccnc2cc(C(OCCN3CCCCC3)c3ccccc3Cl)sc12 (centres undefined)	HEK293 viab 30µM (no result: KDM5B inh, SNCA expr inh)
c1ccc(O[C@H]2CNC3Cc4c([nH]c5ccccc45)C2C3)nc1 (some centres undefined)	none (no result: KDM5B inh, SNCA expr inh, HEK293 viab)
O=C1Nc2ccccc2CC12CCN(Cc1ccccn1)C2 (centres undefined)	KDM5B inh 32µM
CSCC(=O)Nc1ccc2n(c1=O)C[C@H]1C[C@@H]2CN(C(=O)COc2ccccc2)C1	KDM5B inh inconclusive
C[C@]12CC[C@H](O)CC1=CC[C@@H]1C2CC[C@]2(C)[C@@H](C3=CC(=O)OC3)CC[C@]12O (some centres undefined)	none (no result: KDM5B inh, SNCA expr inh)
COc1cc2c(cc1OCc1ccncc1)NC(=O)C21CCN(Cc2ccccc2O)CC1	none
COc1ncc(-c2cnc3[nH]cc(CC(=O)N4CCN(C)CC4)c3c2)cn1	none
CCCn1c(C)cnc1CCNC(=O)c1nn(C)c2ccccc12	KDM5B inh 25µM
CN1CCN(C(=O)Cc2c[nH]c3ncc(-c4ccc(F)c(Cl)c4)cc23)CC1	KDM5B inh 40µM
N#Cc1ccccc1S(=O)(=O)N1C[C@@H]2C[C@H](C1)c1ccc(-c3ccc(Cl)cc3)c(=O)n1C2	KDM5B inh 35µM
O=C1NCCCCCN(Cc2cccnc2)[C@H]2CCC[C@@H]12	KDM5B inh inconclusive
N#Cc1cccc(-c2ccc3n(c2=O)C[C@H]2C[C@@H]3CN(C(=O)CSCC(=O)O)C2)c1	KDM5B inh 35µM
CC[C@H]1CN2CC[C@H]1C[C@@H]2COC(=O)Nc1cccc2ccccc12	KDM5B inh 32µM
O=C(Cc1ccccn1)N1CCN(Cc2ccccc2-c2ccccc2F)CC1	none (no result: KDM5B inh)
Ic1ccccc1CNC1C2CCN(CC2)C1C(c1ccccc1)c1ccccc1 (centres undefined)	SNCA expr inh inconclusive, HEK293 viab 22µM (no result: KDM5B inh, IP6K1 inhibitor)
O=C1CO[C@H]2CN(Cc3ccccn3)C[C@H]2N1	none
COc1cc2c(cc1Oc1ccccc1)NC(=O)C21CCN(c2ncc(C(C)C)cn2)CC1	KDM5B inh 28µM
Cc1ccc2c(n1)N(C)[C@H](CO)CCN(CC(C)C)C2	KDM5B inh 16µM
Cc1nnc2n1CCC(NC(=O)c1nn(C)c3ccccc13)CC2 (centres undefined)	KDM5B inh inconclusive
Cc1ccc(-n2nccn2)c(C(=O)N2CCN(c3nc4cc(Cl)ccc4o3)CCC2C)c1 (centres undefined)	none (no result: KDM5B inh, SNCA expr inh)
CCCS(=O)(=O)Nc1ccc(=O)n2c1[C@@H]1C[C@@H](CN(C(=O)COc3ccccc3)C1)C2	KDM5B inh 32µM
O=C1NCCCCCCN(Cc2cccnc2)[C@H]2CCC[C@@H]12	KDM5B inh 7.9µM, SNCA expr inh inconclusive
c1cnc2c(c1)NC1(CCCNC1)C(=NC1CCCC1)N2 (centres undefined)	KDM5B inh 25µM
CN1CCN(C(=O)Cc2ccc(Cl)cc2Cl)CC1	none (no result: IP6K1 inhibitor, SNCA expr inh, HEK293 viab)
O=C(c1ccncc1)N1C[C@@H]2C[C@H](C1)c1ccc(-c3cccc(C(F)(F)F)c3)c(=O)n1C2	KDM5B inh 28µM
CC[C@H]1CN2CC[C@H]1C[C@@H]2CNC(=O)c1ccc2ccccc2c1	none
COc1cccc(-c2cnc3[nH]cc(CC(=O)N4CCN(C)CC4)c3c2)c1	KDM5B inh 35µM
COc1cc2c(cc1OCc1ccccc1)NC(=O)C21CCN(c2nc(C)cnc2C)CC1	KDM5B inh 28µM
COc1cc2c(cc1OCc1ccccc1)NC(=O)C21CCN(c2ccccn2)CC1	KDM5B inh 25µM
